Data reported in the supplement of paper PMC12669032.
Several values for one entry are separate records, joined by “and”; a condition that tells them apart may be missing. Identical values can stand only once. Values without a mark were called inactive.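 The calls were made as follows: active = AUC reduced over 20% with Padj below 0.05 in at least 2 of 3 replicates; inactive = otherwise.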

What was measured:
Assay in all cases: growth AUC relative to DMSO control (median of replicates) (fraction); higher = more growth (less inhibition), active = hit call of the paper
Conditions in all cases: 20 µM; 24 h
Coprococcus comes = system: Coprococcus comes
Method in brief: (§1)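 Three biological replicates, each grown on a separate day, were combined as a median for every value. In each, a gut bacterial monoculture in mGAM started at OD600 0.05 and grew anaerobically at 37 °C with 20 µM compound (1% DMSO), with OD600 read hourly over 24 h. Area under the growth curve was normalised against the plate median of solvent-only wells, or against row and column medians on the industrial chemical plate, after the minimum OD was set to 0.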

Escherichia coli ED1a = system: Escherichia coli ED1a
Method in brief: as §1

Escherichia coli IAI1 = system: Escherichia coli IAI1
Method in brief: as §1

Eubacterium rectale = system: Eubacterium rectale
Method in brief: as §1

[1] = system: Fusobacterium nucleatum subsp. animalis
Method in brief: as §1

Lactobacillus gasseri = system: Lactobacillus gasseri
Method in brief: as §1

Lactobacillus paracasei = system: Lactobacillus paracasei
Method in brief: as §1

Odoribacter splanchnicus = system: Odoribacter splanchnicus
Method in brief: as §1

[2] = system: Parabacteroides distasonis
Method in brief: as §1

Parabacteroides merdae = system: Parabacteroides merdae
Method in brief: as §1

Roseburia intestinalis = system: Roseburia intestinalis
Method in brief: as §1

Streptococcus salivarius = system: Streptococcus salivarius
Method in brief: as §1

SMILES	growth AUC (Coprococcus comes)	growth AUC (Escherichia coli ED1a)	growth AUC (Escherichia coli IAI1)	growth AUC (Eubacterium rectale)	growth AUC [1]	growth AUC (Lactobacillus gasseri)	growth AUC (Lactobacillus paracasei)	growth AUC (Odoribacter splanchnicus)	growth AUC [2]	growth AUC (Parabacteroides merdae)	growth AUC (Roseburia intestinalis)	growth AUC (Streptococcus salivarius)
COc1cc(OC)nc(NC(=O)NS(=O)(=O)c2cc(NC=O)ccc2C(=O)N(C)C)n1	0.993	0.996	1.01	0.998	1.06	0.902	1.05	1.01	0.977	0.951	1.04	1.03
CCOP(=S)(OCC)Oc1cc(C)nc(C(C)C)n1	0.982	1	0.992	1.12	1.03	1.02	1.03	0.999	0.924	1	0.984	1.03
O=S1OC[C@@H]2[C@H](CO1)[C@]1(Cl)C(Cl)=C(Cl)[C@@]2(Cl)C1(Cl)Cl (stereo partly specified)	0.959 and 0.955	0.995 and 0.982	0.985 and 1.03	1.07 and 0.951	0.927 and 0.887	0.974 and 0.906	1.05 and 1.01	0.949 and 0.879	0.98 and 0.937	0.977 and 0.917	0.954 and 0.949	0.954 and 0.864
CCNc1nc(Cl)nc(NC(C)(C)C)n1	0.995	0.977	1.01	1.07	0.975	0.947	1.03	1.01	0.992	0.979	0.955	0.986
CCS(=O)(=O)Cc1ccccc1OC(=O)NC	0.996	1	1	1.07	1.03	0.958	1.02	1	0.98	0.983	0.964	0.927
C[C@@H](Oc1ccc(Cl)cc1Cl)C(=O)O	0.967	1.02	1.02	1.17	1.07	0.906	0.949	0.98	0.964	1.01	0.927	0.919
OC(c1ccc(F)cc1)(c1cncnc1)c1ccccc1Cl (stereo unspecified)	0.962	0.996	1.01	0.965	1.06	0.969	1.02	0.931	1	0.782 (active)	0.975	0.996
O=P(OC(CCl)CCl)(OC(CCl)CCl)OC(CCl)CCl	0.89	1.01	1	1.07	1.11	0.905	1.03	0.613	0.5 (active)	0.911	0.949	0.969
O=c1oc2ccccc2c(O)c1C1CC(c2ccc(-c3ccc(Br)cc3)cc2)Cc2ccccc21 (stereo unspecified)	0.856	0.998	1	0.567 (active)	0.96	0.652 (active)	0.714 (active)	0.99	0.126 (active)	0.00968 (active)	0.345 (active)	0.393 (active)
CC(CCl)OP(=O)(OC(C)CCl)OC(C)CCl (mixture of isomers)	0.999	0.973	0.984	1.08	1.08	0.851	1.01	1.01	0.94	0.976	0.967	1.01
CNC(=O)c1cc(Cl)cc(C)c1NC(=O)c1cc(Br)nn1-c1ncccc1Cl	0.991	0.988	0.995	0.961	0.867	1.03	0.961	0.926	1.01	0.98	0.957	0.99
O=C1C(Cl)=C(Cl)C(=O)C(Cl)=C1Cl	1.02	1.03	1.02	0.844	1.01	0.973	1.01	0.912	1.04	0.927	0.995	1.01
CC(Oc1ccc(Oc2ncc(C(F)(F)F)cc2Cl)cc1)C(=O)O (stereo unspecified)	0.99	1.02	0.987	0.977	1.01	0.922	0.876	1.04	0.978	0.976	1.03	0.981
